Bioassay records as filed in PubChem BioAssay.
CHX counter – counter-screen hit for Shiga toxin inhibitors, cycloheximide; cell reporter, cycloheximide protein synthesis inhibition counterscreen; max response, %; actives 12% (n = 300,000); AID 2314; in the data active means max response mostly above about 13%, no sharp cut-off; inactive means mostly below about 14%; further: read at 38.3 µM for the half of the compounds with a filed dose
Pf growth 48h – inhibits P. falciparum growth in the first generation, 48 h; AID 504832; P. falciparum luciferase growth in erythrocytes, 48 h; Potency, µM (highest dose often 28.7 µM), hits mostly inhibitors; actives 5.9% (n = 310,000)
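A one-generation exposure of luciferase-tagged malaria parasites in RPMI 1640/Albumax erythrocyte culture, 37 C and 5% CO2. Inhibition is inferred from decreased luminescence after adding detection reagent.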
Shiga inhibitor – inhibitors of Shiga toxin in Vero cells. actives 9.2% (n = 290,000). inhibition, % at 38.7 µM. Vero cells, Shiga toxin protein synthesis inhibition reporter; in the data active means inhibition mostly above about 28%, no sharp cut-off; inactive means mostly below about 43%
Pf growth 96h – P. falciparum growth inhibition at 96 hour, primary screen for plastid delayed-death inhibitors. P. falciparum luciferase reporter growth, 96 h. Potency, µM (series often up to 28.7 µM), hits mostly inhibitors. actives 6.9% (n = 320,000)
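Readout is luminescence from an integrated firefly luciferase in P. falciparum. Red cells, 2% hematocrit and 0.05% parasitemia final, were cultured with compound through two parasite generations (96 hours) at 37 C, 5% CO2.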
Large screens that a line does not name were inactive. An excerpt weighted towards active compounds, which were near 21% of everything screened. Unless noted, the call rests on the fitted dose curve; in most records, active means well fitted inhibition curve with a large enough effect; inconclusive means small, poorly fitted or top-dose-only effect, or another doubt; inactive means no such curve, though single readings can be large or run the other way.

CCOC(=O)C1=C(Nc2ccccc2)CC(C)(O)C(C(=O)OCC)C1c1ccc(Br)cc1 (stereo not drawn)	Pf growth 48h 15µM, Pf growth 96h inconclusive
C=CCn1c(O)c2ccc(C(=O)N=NC(=O)COc3ccccc3F)cc2c1O	none (no result: CHX counter, Shiga inhibitor)
Cc1ccc(NC(=O)c2cc(=O)c3ccccc3o2)cc1	CHX counter 29
O=C(COc1ccccc1)Nc1nnc(-c2ccc3c(c2)CCCC3)o1	none
O=C(c1ccccc1)c1ccccc1	none
CC(C)C(c1nnnn1C1CCCC1)N1CCCCC1 (stereo not drawn)	Pf growth 96h 15µM (no result: Pf growth 48h)
O/N=C(/CCc1ccccc1)c1ccc2c(c1)OCCO2	CHX counter 38, Shiga inhibitor 75
